High-throughput results deposited in PubChem by National Center for Advancing Translational Sciences (NCATS).
An excerpt weighted towards active compounds, which were near 6% of everything screened.
D3 antag = blocks the human D3 dopamine receptor; 360,000 tested, 2.5% active; max response, negative = inhibition, %; D3R cells, DiscoveRx beta-arrestin luminescence, antagonist mode; active compounds read low; in the data active = max response below about -50%; inconclusive = no clear call, values can overlap the other calls
Target sequence (P35462 whole entry, looked up): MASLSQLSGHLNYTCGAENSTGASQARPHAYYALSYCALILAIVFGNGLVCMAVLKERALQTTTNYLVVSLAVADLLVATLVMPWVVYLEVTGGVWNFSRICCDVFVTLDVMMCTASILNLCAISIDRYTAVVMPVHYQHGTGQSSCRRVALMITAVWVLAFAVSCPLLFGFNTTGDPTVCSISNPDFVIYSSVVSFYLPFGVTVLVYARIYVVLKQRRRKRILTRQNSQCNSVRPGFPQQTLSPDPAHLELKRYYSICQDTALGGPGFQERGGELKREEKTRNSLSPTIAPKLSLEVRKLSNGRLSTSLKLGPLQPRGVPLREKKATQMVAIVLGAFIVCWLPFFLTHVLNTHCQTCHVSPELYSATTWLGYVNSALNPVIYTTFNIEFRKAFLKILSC
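Cells plated overnight at 1500 cells/well, then exposed to library compounds with dopamine controls for 90 minutes at 37 degrees C. DiscoveRx reagent added for 30–60 minutes at room temperature; luminescence read, quantitative HTS format.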
D3 ag = agonists of human D3 dopamine receptor; max activation, %; P35462; D3R DiscoveRx beta-arrestin cells, luminescence, 90 min; 410,000 tested, 0.58% active; in the data active = max activation above about 30%
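Cells at 1500/well, incubated overnight, then treated with pinned compounds (dopamine as control) for 90 min at 37 degrees C. DiscoveRx reagent added for 30 - 60 minutes at room temperature; luminescence read.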
D1 PAM = enhances dopamine response at the human D1 receptor. 360,000 tested, 0.036% active. AID 504651. P21728. HEK293 TREx D1 cells, calcium flux, dopamine EC20 potentiation. potentiation, % at 10 µM; in the data active = potentiation above about 30%
D1 agonist = activates the human D1 dopamine receptor. 360,000 tested, 1% active. HEK293 T-REx D1 cells, calcium flux, agonist mode. AID 504660. activation, % at 2 µM; in the data active = activation above about 30%
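Inducible HEK293 T-REx D1 cells, force-coupled to calcium signalling, were plated at 4000 cells/well with tetracycline and held overnight at 30 C. After no-wash calcium dye loading, compound-evoked calcium rise over 180 s flagged agonists.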
D1 antagonist = antagonists of human D1 dopamine receptor; AID 504652; P21728; HEK293 TREx D1 cells, calcium flux, dopamine EC80; active compounds read low; 360,000 tested, 3.2% active; activity change, negative = inhibition, % at 10 µM; in the data active = activity change below about -30%
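Antagonism measured as reduced calcium response to an EC80 dopamine addition following 180 s compound pre-read; cells were inducible HEK293 Trex D1 plated overnight at 30 C, read kinetically at 1 cycle/sec.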
A number is an active result; n = inactive; u = inconclusive; x = no result shown; ! = not confirmed by another sample.

SMILES | D3 antag | D3 ag | D1 PAM | D1 agonist | D1 antagonist
O=C(CCC(=O)c1cccs1)OCc1nnc(-c2ccccc2)o1 | n | n | n | n | -39.0
O=C1C(Nc2ccccc2)=C(N2CCCCC2)C(=O)c2ccccc21 | -60 | n | n | n | n
CN(C)CCNC(=O)c1ccc2nc(Cc3ccccc3)oc2c1 | x | n | n | n | n
Cc1oc(-c2cccc(Cl)c2)nc1CN1CCC(C(=O)N2CCN(c3ccccc3F)CC2)CC1 | -63.1 | n | n | n | n
CC1(C)CC(=O)C(N=Nc2cccc([N+](=O)[O-])c2)=C(O)C1 | -67 | n | n | n | n
COc1ccc(-c2c(-c3ccccc3OC)sc3ccccc23)cc1C=O | -60 | n | n | n | x
O=C(CNc1ccccc1Cl)Nc1cc(S(=O)(=O)N2CCOCC2)ccc1Cl | n | n | n | n | -33
Cc1ccc(NC(=O)CSc2nc3c([nH]c4ccccc43)c(=O)n2C)cc1 | n | n | n | n | -33
CCOCCCNC(=O)Nc1cc(C(=O)NCc2ccc(C(C)C)cc2)ccc1N1CCCC1 | x | n | n | n | n
N#CC(C(=O)OCc1ccccc1)c1nc2ccccc2nc1N1CCOCC1 (centres undefined) | n | n | n | 33 | n
CCOc1ccc(-c2nc3c(c(SCC(=O)N4CCCCC4)n2)Cc2cc(C)ccc2O3)cc1 | x | n | n | n | n
COc1ccccc1NC(=O)c1cc2c([nH]c1=O)CC(C)(C)CC2=O | x | n | n | n | n
CCOC(=O)N1CCC(NC(=O)c2ccc3c(c2)N(Cc2ccccc2)C(=O)c2ccccc2S3(=O)=O)CC1 | x | n | n | n | n
Brc1ccccc1OCCCCCN1CCOCC1 | u | n | n | n | n
N#C/C(=C\c1ccc(N2CCOCC2)c([N+](=O)[O-])c1)c1nc2ccccc2[nH]1 | n | n | n | n | n
COc1ccc(OC)c(C(O)c2coc3ccc(O)c(CN(C)C)c23)c1 (centres undefined) | n | n | n | n | n
CCCCC(CC)c1nnc(NC(=O)c2cccs2)s1 (centres undefined) | n | n | n | n | n
CCCCC(CC)CNC(=O)c1cccs1 (centres undefined) | n | n | n | n | -62
Cc1cc(C)cc(NS(=O)(=O)c2ccc3c(c2)NC(=O)C(C)S3)c1 (centres undefined) | x | n | n | n | n
COc1cccc(Nc2c([N+](=O)[O-])cncc2[N+](=O)[O-])c1 | n | n | n | n | n
O=c1c(=O)n(-c2ccc(F)c(F)c2)ccn1Cc1ccc(F)cc1Cl | x | n | n | n | n
CN(CC(=O)Nc1ccccc1Cl)C(=O)COC(=O)c1ccc(Cl)cc1[N+](=O)[O-] | n | n | n | n | -42
Cc1csc(NC(=O)c2ccc(Cn3nc(C)c(Br)c3C)o2)n1 | n | n | n | n | n
CC(=O)c1ccc(OCC(O)CN2CC(C)OC(C)C2)cc1 (centres undefined) | -55.0 | n | n | n | n
CCCSc1ncc(Cl)c(C(=O)Nc2c(C(=O)c3ccc(C)cc3)oc3ccccc23)n1 | x | n | n | n | n
SMILES | D3 antag | D3 ag | D1 PAM | D1 agonist | D1 antagonist
O=C(c1cc([N+](=O)[O-])ccc1N1CCOCC1)N1CCOCC1 | n | n | n | n | -42
Clc1ccc(OCCCCN2CCc3ccccc3C2)cc1 | -114 | n | n | n | n
CC1CCCCN1C(=S)Nc1ccc2nc3n(c(=O)c2c1)CCCCC3 (centres undefined) | n | n | n | n | n
O=C(Nc1ccc(Oc2cccc(C(F)(F)F)c2)nc1)c1cccs1 | n | n | n | 32 | -45
Cc1ccc2nc(C(C)(C)C)c(Cc3ccsc3)n2c1 | -107 | n | x | x | x
CCCCn1cc(S(=O)(=O)c2ccc(OC)cc2)c(=O)c2cc(F)c(N3CCOCC3)cc21 | x | n | n | n | n
Cn1ccc(C(=O)Nc2ccc(Br)cc2Br)n1 | n | n | n | n | -43
Cc1ccc(CNC(=O)C2CCC(=O)N(C3CC3)C2)cc1 (centres undefined) | n | n | n | n | n
COc1ccc(NC(=O)CN(C)C(=O)COc2ccccc2Cc2ccccc2)cc1 | n | n | n | n | n
O=C(Nc1c(-c2ccccc2)nc2ccccn12)c1ccccc1F | n | n | n | n | -75!
O=C(N/N=C/c1ccccc1[N+](=O)[O-])c1ccc2c(c1)OCCO2 | n | n | n | n | n
COc1ccc(-c2cc(C)no2)cc1S(=O)(=O)NC1CCC(C)CC1 (centres undefined) | x | n | n | n | n
Cc1ccc(/C=C/C(=O)Nc2ccc([N+](=O)[O-])cc2)o1 | n | n | n | n | -46
O=S(=O)(c1ccccc1)c1nc(-c2ccc(Cl)cc2Cl)oc1N1CCCCCC1 | x | 61.1 | n | n | n
CCOc1ccc(S(=O)(=O)NCCC(=O)NCC(c2ccc(OC)cc2)N2CCCCC2)cc1 (centres undefined) | u | n | n | n | n
Cn1c(Cl)c(/C=N/OC(=O)c2ccc(Cl)cc2)c2ccccc21 | -69 | n | n | n | n
Cc1ccc2c(=O)cc(C(=O)Nc3c(C(=O)c4ccccc4)oc4ccccc34)oc2c1C | x | n | n | n | n
COc1ccc([N+](=O)[O-])cc1NC(=O)Nc1ccc(OC)c(OC)c1 | n | n | n | n | x
CCCCCCCCCCCCCCCCCC(=O)[O][Al] | x | n | x | x | x
Cc1c(Cl)cccc1NC(=O)C1CCCN(c2nnc(-n3c(C)ccc3C)s2)C1 (centres undefined) | x | n | n | n | n
Cc1ccc(NC(=O)CN(C)S(=O)(=O)c2cccs2)cc1F | n | n | n | n | -37.3
CC1=NN(c2ccccc2)C(=O)C1N=Nc1ccc(N)cc1 (centres undefined) | -60 | n | n | n | n
CCOc1ccc(/C=C/c2nc(C#N)c(Nc3ccc(OCC)cc3)o2)cc1 | x | n | n | n | n
Cc1ccc2nc(-c3ccccn3)c(Nc3ccccc3C)n2c1 | -59.2 | n | n | n | n
CN(C)S(=O)(=O)c1ccc(-c2csc(N/N=C/c3ccc(O)cc3)n2)cc1 | n | 35 | n | n | n
SMILES | D3 antag | D3 ag | D1 PAM | D1 agonist | D1 antagonist
CCc1ccc(C(=O)c2cnc3ccc(F)cc3c2S(=O)(=O)c2ccccc2)cc1 | x | n | n | n | -42
COCCNc1ccc2cc(S(=O)(=O)N3CCCCC3)ccc2n1 | x | n | n | n | n
COc1cc(/C=C/c2ccc3cccc(O)c3n2)cc(Cl)c1OC | -52 | n | n | n | n
CCN(CCNC(=O)C1CCCN(S(=O)(=O)c2cnc[nH]2)C1)c1ccccc1 (centres undefined) | n | n | x | n | n
CCOC(=O)c1sc2ccccc2c1S(=O)(=O)N1CCN(c2cccc(C)c2C)CC1 | x | n | n | n | n
COC(=O)N/N=C/c1ccc(OS(=O)(=O)c2ccc(C)cc2)c(OC)c1 | n | n | n | n | n
Cn1c(C(=O)NCCCN2CCN(c3ccccc3F)CC2)cc2c(=O)[nH]c3ccccc3c21 | n | n | n | n | -40
Cc1ccsc1C(=O)Nc1n[nH]c(C(F)(F)F)n1 | n | n | n | n | n
